Screening results: PubChem BioAssay, National Center for Advancing Translational Sciences (NCATS)
The full list was thinned out, with hits kept by preference.
Shiga toxin inh: Shiga toxin inhibition | AID 2315 | inhibition, % at 38.7 µM | Vero cells, Shiga toxin protein synthesis inhibition reporter | actives 9.2% (n = 290,000); in the data active = inhibition mostly above about 28%, no sharp cut-off; inactive = mostly below about 43%; note: 0% is about no effect
NS1 function inh: inhibitors of influenza NS1 protein function; actives 0.4% (n = 270,000); AID 2326; Potency, µM (highest dose often 46.1 µM), inactives show top-dose activity, positive = more growth; calls by dose curve; note: potency is the fitted concentration of half-maximal effect; actives are rising curves; nearly all actives have a fitted effect of over 50% in size
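OD600 was taken as the measure of yeast growth restored by compound in an NS1-expressing S. cerevisiae strain. Cells had been washed out of glucose medium and diluted 1:100 into galactose -URA medium, pH 6.0.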
CHX counter: counter-screen hit for Shiga toxin inhibitors, cycloheximide | cell reporter, cycloheximide protein synthesis inhibition counterscreen | max response, % | actives 12% (n = 300,000) | AID 2314; in the data active = max response mostly above about 13%, no sharp cut-off; inactive = mostly below about 14%; note: read at 38.3 µM for the half of the compounds with a filed dose; 0% is about no effect
AmpC inh no detg: blocks E. coli AmpC beta-lactamase in detergent-free assay; actives 0.52% (n = 330,000); P00811; AmpC nitrocefin hydrolysis, absorbance 480 nm, 0.0001% Triton; Potency, µM (titrated, usually from 57.1 µM), for the others: at the top dose activity change, negative = inhibition, actives largely listed as inhibitors;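 note: potency is the fitted concentration of half-maximal effect; plate controls were no compound for no effect and no enzyme for full effect; nearly all actives have a fitted effect of over 20% in size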
Target sequence (P00811 whole entry, looked up): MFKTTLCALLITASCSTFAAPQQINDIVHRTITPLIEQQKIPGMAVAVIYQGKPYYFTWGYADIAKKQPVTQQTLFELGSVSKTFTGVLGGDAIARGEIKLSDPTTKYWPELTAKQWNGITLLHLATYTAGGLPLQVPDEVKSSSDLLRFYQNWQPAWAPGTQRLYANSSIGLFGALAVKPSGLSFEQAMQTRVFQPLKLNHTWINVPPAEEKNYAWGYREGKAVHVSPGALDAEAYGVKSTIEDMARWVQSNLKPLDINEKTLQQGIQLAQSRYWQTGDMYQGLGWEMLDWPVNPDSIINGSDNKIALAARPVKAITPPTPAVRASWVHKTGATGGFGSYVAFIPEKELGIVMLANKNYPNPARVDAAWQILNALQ
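20 mM phosphate pH 7.0 + 0.01% (detergent screen) or 0.0001% Triton X-100; 5.3 nM AmpC reagent; cpd preinc 15 min RT; nitrocefin (800 uM stock) to start; A480 q20 s × 4 min; Activity was normalised to no-enzyme and no-compound control wells.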
AmpC inh detg: inhibitors of E. coli AmpC beta-lactamase with detergent; P00811; AmpC hydrolysis of nitrocefin, absorbance 480 nm, 0.01% Triton; Potency, µM (top dose mostly 114 µM), for inactives: at the top dose activity change, negative = inhibition, actives largely listed as inhibitors; actives 0.041% (n = 370,000);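 note: potency is the fitted concentration of half-maximal effect; 0% = no-compound wells and -100% = no-enzyme wells; nearly all actives have a fitted effect of over 25% in size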
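AmpC (5.3 nM in the dispensed reagent) in 20 mM phosphate pH 7.0 with 0.01% (detergent screen) or 0.0001% Triton X-100 was preincubated with compounds for 15 min at room temperature. Nitrocefin was then added from an 800 uM solution, and hydrolysis was followed at 480 nm.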
An asterisk follows results filed as active; ! = not active in a repeat; [ ] = another dose, or the depositor's remark. Unless noted, calls come from the whole dose curve; as a rule, active = well fitted curve in the direction sought with a large enough effect; inconclusive = small, poorly fitted or top-dose-only effect, or another doubt; inactive = no such curve, though single readings can be large; an effect the other way counts as inactive or inconclusive.

`O=C(c1cc2cc(Cl)ccc2[nH]1)N1CCN(Cc2ccc3c(c2)OCO3)CC1` gave Shiga toxin inh 8, NS1 function inh -22%, CHX counter 13*, AmpC inh no detg 54% and AmpC inh detg 2%.
Screening CCOc1ccccc1C(=O)Nc1ccc2nc(N(CC)CC)cc(C)c2c1 returned AmpC inh detg 6%.
`Cc1oc(-c2ccc(Cl)cc2)nc1Cn1c(=O)cc(C)c2c(C)nn(-c3cccc(F)c3)c21` gave AmpC inh detg 24%.
Screening O=C(CN(C(=O)Cn1nnc(-c2cccs2)n1)c1ccc2c(c1)OCCO2)NC1CCCCC1 returned Shiga toxin inh 56*, NS1 function inh -23%, CHX counter 32*, AmpC inh no detg -14% and AmpC inh detg -15%.
CCOc1ccccc1Nc1nc(-c2sc(C)nc2C)cs1 was read as Shiga toxin inh 48*, NS1 function inh 6%, CHX counter 19*, AmpC inh no detg 115% and AmpC inh detg 4%.
For O=C(CNC(=O)c1ccc(F)cc1)NCc1ccc(Cl)cc1 the results were Shiga toxin inh -6, NS1 function inh 5%, CHX counter 0, AmpC inh no detg -1% and AmpC inh detg -4%.
NNC(=O)c1ccc(Cl)cc1 was read as Shiga toxin inh 43, NS1 function inh -3%, CHX counter 13, AmpC inh no detg -47% and AmpC inh detg 0%.
Screening O=C(NC(=O)c1ccc(Cl)cc1)OC1CCCCC1 returned Shiga toxin inh 63*, NS1 function inh 1%, CHX counter 48*, AmpC inh no detg -10% and AmpC inh detg -11%.
`O=C(COC(=O)c1n[nH]c2ccccc12)c1cccc(Br)c1` gave Shiga toxin inh 31, NS1 function inh -11%, CHX counter 18*, AmpC inh no detg -36% and AmpC inh detg 5%.
`Cc1ccc(CN(C(=O)COc2cccc([N+](=O)[O-])c2)c2ccccn2)o1` gave AmpC inh detg 14%.
`O=C1NCCN(Cc2ccc(Cl)c(F)c2)C1CC(=O)N1CCCO1` (stereo unspecified) gave Shiga toxin inh 38, NS1 function inh 9%, CHX counter 13*, AmpC inh no detg -10% and AmpC inh detg 2%.
O=C(Cc1c(Cl)cccc1Cl)OCc1ccccn1 was read as Shiga toxin inh 59*, NS1 function inh -13%, CHX counter 25*, AmpC inh no detg -11% and AmpC inh detg -13%.
For COc1ccc(N2CCN(C(=O)COC(=O)CSc3ccccc3)CC2)cc1 the results were AmpC inh no detg 25% and AmpC inh detg -1%.
Screening CC(C)(C)NC(=O)c1ccccc1NC(=O)c1ccc2c(c1)OCO2 returned Shiga toxin inh -19, NS1 function inh -3%, CHX counter -4, AmpC inh no detg -15% and AmpC inh detg -6%.
Screening Cc1cc(Cl)ccc1NC(=O)COC(=O)c1c(C)noc1C returned AmpC inh no detg -15% and AmpC inh detg 1%.
CN(C(=O)c1ccco1)c1nc(-c2ccc(F)cc2)cs1 was read as Shiga toxin inh 58*, NS1 function inh -27%, CHX counter 45*, AmpC inh no detg -21% and AmpC inh detg -3%.
Cc1cccc(NC(=O)C2CCN(c3nc(C)cc(C)n3)CC2)c1 was read as Shiga toxin inh -3, NS1 function inh -2%, CHX counter -1, AmpC inh no detg 67% and AmpC inh detg -15%.
Screening O=C(NCc1cccnc1)c1c[nH]c2cc3c(cc2c1=O)OCCO3 returned Shiga toxin inh 145*, NS1 function inh 0%, CHX counter 35*, AmpC inh no detg -21% and AmpC inh detg -14%.
Screening CCN1CC(O)=C(c2nc3ccccc3s2)C1=N returned Shiga toxin inh 27, NS1 function inh -12%, CHX counter 24*, AmpC inh no detg -8% and AmpC inh detg -7%.
For Cc1cccc(-c2noc(CCCC(=O)N3CCOCC3)n2)c1 the results were Shiga toxin inh 11, NS1 function inh -5%, CHX counter 11*, AmpC inh no detg 0% and AmpC inh detg -2%.
`O=C(NC(=S)Nc1nc2ccccc2s1)c1cccs1` gave Shiga toxin inh 74*, NS1 function inh -6%, CHX counter 82*, AmpC inh no detg -20% and AmpC inh detg 1%.
`CN(C)CCn1c2c(c(SCC(=O)Nc3ccc(F)cc3F)nc1=O)CCC2` gave AmpC inh detg -2%.
`Cc1ccccc1NC(=O)CCCCCN1C(=O)[C@@H]2Cc3ccccc3CN2C1=O` gave Shiga toxin inh -16, NS1 function inh -16%, CHX counter 12, AmpC inh no detg 81% and AmpC inh detg -14%.
`COCCn1nnnc1C(c1cccs1)N1CCN2CCCC2C1` (stereo unspecified) gave Shiga toxin inh 54*, NS1 function inh -3%, CHX counter 14*, AmpC inh no detg -1% and AmpC inh detg 1%.
Screening CCCCCCc1cc2cc(-c3cn4c(n3)sc3cc(OC)ccc34)c(=O)oc2cc1O returned AmpC inh detg 9%.
Cc1ccc(CNCC(O)c2ccccc2)s1 (stereo unspecified) was read as Shiga toxin inh 5, NS1 function inh 4%, CHX counter 14*, AmpC inh no detg -2% and AmpC inh detg -9%.
For COc1ccc(Br)c(-c2nnc(CS(=O)(=O)c3ccccc3)o2)c1 the results were Shiga toxin inh 89*, NS1 function inh 6%, CHX counter 36*, AmpC inh no detg -43% and AmpC inh detg 3%.
Screening Cc1ccc(-c2cn(-c3ccccc3F)c(=S)[nH]2)cc1 returned Shiga toxin inh 68*, NS1 function inh 0%, CHX counter 42*, AmpC inh no detg -58% and AmpC inh detg inconclusive.
`O=C1Nc2ccccc2N=C(c2ccccc2)C1N1CCOCC1` (stereo unspecified) gave Shiga toxin inh 6, NS1 function inh -17%, CHX counter 3, AmpC inh no detg -18% and AmpC inh detg -13%.
`CC(C)NC(=O)c1cc2cc([N+](=O)[O-])ccc2s1` gave Shiga toxin inh -19, NS1 function inh -3%, CHX counter -5, AmpC inh no detg -1% and AmpC inh detg -11%.
Cc1cccc(C(=O)NC(=O)Nc2c(C)cc(C)nc2C)c1 was read as Shiga toxin inh 58*, NS1 function inh -6%, CHX counter 21*, AmpC inh no detg -3% and AmpC inh detg 5%.
`COc1ccc(OC)c(S(=O)(=O)N2CCN(c3ncccn3)CC2)c1` gave Shiga toxin inh -5, NS1 function inh -7%, CHX counter 9, AmpC inh no detg 25% and AmpC inh detg -3%.
O=[N+]([O-])c1ccccc1NCCOc1ccccc1 was read as Shiga toxin inh 72*, NS1 function inh -5%, CHX counter 73*, AmpC inh no detg -18% and AmpC inh detg inconclusive.
Screening O=C(Nc1ccc2c(c1)OCO2)C1CCN(C(=O)c2ccc(Cl)cc2)CC1 returned Shiga toxin inh -3, NS1 function inh -8%, CHX counter 1, AmpC inh no detg 14% and AmpC inh detg 0%.
